According to article PMC12431657, “Discovery and mechanistic insights of dibenzoylmethane as a broad spectrum inhibitor of coronavirus” (PLOS Pathogens, 2025):
Where two headings read alike, the source gives them in different places. Out of some 3,300 compounds screened, about 60 (2%) showed an effect of 50% or more. What follows is part of a selection rich in strong results, with near analogues and random picks from the rest.

Test system: HCoV-OC43
Design: species or system RD; HTS, protection from HCoV-OC43 induced cell death, luminescent cell viability (CellCounting-Lite 2.0), inhibition rate
Conditions: 24 h post infection, 1 h compound pre-incubation, 10 µM, inhibitor

Compound	OC43 Inhibition rate	OC43 Inhibition rate (OC43 Inhibition rate, 24 h)
C[S+]([O-])CCCC/C(=N\OS(=O)(=O)O)S[C@@H]1O[C@H](CO)[C@@H](O)[C@H](O)[C@H]1O (stereo partly drawn) [Glucoraphanin]	-2.3%	–
CC(C)=CCC[C@](C)(O)[C@H]1CC[C@]2(C)[C@@H]1[C@H](O)C[C@@H]1[C@@]3(C)CC[C@H](O)C(C)(C)[C@@H]3[C@@H](O[C@@H]3O[C@H](CO)[C@@H](O)[C@H](O)[C@H]3O[C@@H]3OC[C@@H](O)[C@H](O)[C@H]3O)C[C@]12C [Notoginsenoside R2]	0.5%	–
CSSSC [Dimethyl trisulfide]	-0.3%	–
COc1ccc2cc3[n+](cc2c1O)CCc1cc2c(cc1-3)OCO2 [Berberrubine (chloride)]	-0.4%	–
CC1(C)O[C@H]1COc1c2ccoc2cc2oc(=O)ccc12 [Oxypeucedanin]	0.5%	–
C[C@@H]1O[C@@H](O[C@@H]2C(=O)c3c(O)cc(O)cc3O[C@@H]2c2ccc(O)c(O)c2)[C@H](O)[C@H](O)[C@H]1O [Isoastilbin]	4.2%	–
C/C=C/C[C@@H](C)[C@@H](O)[C@H]1C(=O)N[C@@H](C(C)C)C(=O)N(C)CC(=O)N(C)[C@@H](CC(C)C)C(=O)N[C@@H](C(C)C)C(=O)N(C)[C@@H](CC(C)C)C(=O)N[C@@H](C)C(=O)N[C@H](C)C(=O)N(C)[C@@H](CC(C)C)C(=O)N(C)[C@@H](CC(C)C)C(=O)N(C)[C@@H](C(C)C)C(=O)N1C [Cyclosporin D]	68%	–
O=C1O[C@H]([C@@H](O)CO)C(O)=C1OP(=O)(O)O [L-Ascorbic acid 2-phosphate (trisodium)]	9.8%	–
CCCCCCCCCCCCCCCCCCC(=O)O [Nonadecanoic acid]	-0.5%	–
COC(=O)C1=C(O)c2ccccc2C(=O)[C@]1(CC=C(C)C)C1=CC(=O)c2ccccc2C1=O [Rubipodanone A]	58.8%	–
CC(C)=CCC1=C(O)C(=O)c2ccccc2C1=O [Lapachol]	27.9%	–
CC(C)=CCC1=CC(=O)c2ccccc2C1=O [Deoxylapachol]	3.8%	–
Nc1ncnc2c1ncn2[C@@H]1O[C@H](COP(=O)(O)O)[C@@H](O)[C@H]1O [Adenosine monophosphate]	–	0%
C1CCN2C[C@H]3C[C@H](CN4CCCC[C@@H]34)[C@H]2C1 [(+)-Sparteine]	–	6%
C=C(C)[C@H](CC=C(C)C)Cc1c(O)cc(O)c2c1O[C@H](c1ccc(O)cc1O)CC2=O [sophoraflavanone G]	39.8%	–
C=C(C)[C@H](CC=C(C)C)Cc1c(O)cc(OC)c2c1O[C@H](c1ccc(O)cc1O)CC2=O [Kurarinone]	0%	–
C=C(C)[C@H](CC=C(C)C)Cc1c(O)cc(OC)c2c1O[C@H](c1ccc(O)cc1OC)CC2=O [(2S)-2'-Methoxykurarinone]	98.5%	–
CC1(C)CC[C@]2(C(=O)O[C@@H]3O[C@H](CO)[C@@H](O)[C@H](O)[C@H]3O)CC[C@]3(C)C(=CC[C@@H]4[C@@]5(C)CC[C@H](O[C@@H]6O[C@H](C(=O)O)[C@@H](O)[C@H](O)[C@H]6O[C@H]6OC[C@@H](O)[C@H](O)[C@H]6O)C(C)(C)[C@@H]5CC[C@]43C)[C@@H]2C1 [Pseudoginsenoside RT1]	0.7%	–
O=c1c2cc(O[C@@H]3O[C@H](CO)[C@@H](O)[C@H](O)[C@H]3O)c(O)cc2oc2cc(O)c([C@@H]3O[C@H](CO)[C@@H](O)[C@H](O)[C@H]3O)c(O)c12 [Neomangiferin]	3%	–
COC[C@@H](Cc1ccc(OC)c(OC)c1)[C@@H](COC)Cc1ccc(OC)c(OC)c1 [Phyllanthin]	0.2%	–
C/C=C(/C)C(=O)O[C@H]1C(C)=C[C@]23C(=O)[C@@H](C=C4COC(C)(C)O[C@H]4[C@]12O)[C@H]1[C@@H](C[C@H]3C)C1(C)C [Ingenol-5,20-acetonide-3-O-angelate]	69.8%	–
C/C=C(/C)C(=O)O[C@H]1C(C)=C[C@]23C(=O)[C@@H](C=C(CO)[C@@H](O)[C@]12O)[C@H]1[C@@H](C[C@H]3C)C1(C)C [Ingenol Mebutate]	1.1%	–
CC1=C[C@]23C(=O)[C@@H](C=C4COC(C)(C)O[C@H]4C2(O)[C@H]1O)[C@H]1[C@@H](C[C@H]3C)C1(C)C (stereo partly drawn) [Ingenol-5,20-acetonide]	-2.5%	–
Cc1cc(=O)c2c(O)c3c(cc2o1)OC(C)(C)[C@@H](O[C@@H]1O[C@H](CO)[C@@H](O)[C@H](O)[C@H]1O)C3 [Sec-O-Glucosylhamaudol]	-0.4%	–
